Here are results for 22 molecules from PubChem BioAssay (NCATS).

Records with an inconclusive call do not appear. Where a call stands in place of a potency, no number is given. The source made the active and inactive calls. Calls come from the whole dose curve; as a rule, active = well fitted inhibition curve with a large enough effect; inconclusive = small, poorly fitted or top-dose-only effect; inactive = flat fitted curve, though single readings scatter.

Chain of Calcium and integrin-binding protein 1 (Homo sapiens) (Q99828 whole entry, looked up): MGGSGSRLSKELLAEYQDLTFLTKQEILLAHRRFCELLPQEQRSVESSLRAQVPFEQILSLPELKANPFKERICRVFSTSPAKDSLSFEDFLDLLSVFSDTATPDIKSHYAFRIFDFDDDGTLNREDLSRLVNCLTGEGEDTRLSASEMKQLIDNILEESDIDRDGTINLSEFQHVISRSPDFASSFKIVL

The experiment addresses Calcium and integrin-binding protein 1 (Homo sapiens) (UniProt Q99828). The experiment in a line: Primary qHTS for Identification of Calcium Integrin Binding Protein 1 (CIB1) Competitor (AID 1508620). Note: top concentration of the series differs between compounds. To be noted: CIB1-GST / FITC-alphaIIb peptide fluorescence polarization; series mostly up to 114 µM. The essentials:
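Fluorescence polarization competition: GST-tagged CIB1 (1 uM final) preincubated with compound 15 min at room temperature, then FITC-labelled alphaIIb peptide (100 nM final) added. After 15 min at room temperature, polarization read at Ex 480/Em 540.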
On to `Cc1ccc(-c2ccc(CNc3nc(-c4ccccc4C(C)C)nc4ccsc34)cc2)cn1`, for which the Potency entry is “inactive”.

Regarding `COc1ccc(C(=O)Oc2ccc(-c3nc4ccccc4[nH]3)cc2)cc1OC`, the Potency result is “inactive”.

As to `O=C1NS(=O)(=O)c2cc(Br)ccc21`, the Potency result was “inactive”.

With `COc1cc(O)c(C(CC(=O)N2CCC(Cc3ccccc3)CC2)c2ccc(C)cc2)c(OC)c1` (configuration not stated), the Potency entry is “inactive”.

Turning to `COc1cc(C2Nc3ccccc3C(=O)N2Cc2ccccc2)ccc1OCc1ccc(NC(C)=O)cc1` (configuration not stated), the Potency entry was “inactive”.

Turning to `O=C(Nc1ccc(-c2nc3ccccc3[nH]2)cc1)c1ccncc1`, the Potency entry was “inactive”.

For the molecule `Cc1cnc(-c2ccccc2C(F)F)nc1NCc1ccc(-n2ccnn2)cc1`, the Potency entry was “inactive”.

Turning to `CN(C)c1cccc(NS(=O)(=O)c2ccc(NC(=O)Cc3ccc(Cl)c(Cl)c3)cc2)c1`, the Potency entry was “inactive”.

As to `CS(=O)(=O)c1ccc(C(=O)OCC(=O)N2CCC(c3ccccc3)CC2)cc1[N+](=O)[O-]`, the Potency result is “inactive”.

As to `COc1ccc(C2=Nn3c(nnc3-c3ccccc3O)SC2)c(OC)c1`, the Potency result was “inactive”.

With `O=C(CCCc1ccccc1)NC(c1ccco1)c1cc(Cl)c2cccnc2c1O` (configuration not stated), the Potency result was “inactive”.

Turning to `Cc1ccc(-c2ccc(=O)n(CC(=O)N(C)C(C)C(C)C)n2)cc1` (configuration not stated), the Potency result was “inactive”.

Turning to `COc1ccc(C2Nc3ccccc3C(=O)N2Cc2ccncc2)cc1COc1c(C)cc(NC(C)=O)cc1C` (configuration not stated), the Potency entry is “inactive”.

As to `Cc1ccc(-c2csc(N3CCC(C(N)=O)CC3)n2)cc1`, the Potency entry is “inactive”.

For `Cc1ccc(NS(=O)(=O)c2ccc3c(c2)CCC(C)(C)O3)cc1C`, the Potency result is “inactive”.

Turning to `Fc1ccc(Nc2nc(-c3ccncc3)nc3ccccc23)cc1F`, the Potency result was “inactive”.

As for `Cc1ccnc(NC(=S)N2CCN(C)CC2)c1`, the Potency result is “inactive”.

Regarding `O=S(=O)(Nc1ccccc1)c1ccc(NCc2cccc(Cl)c2O)cc1`, the Potency entry is “inactive”.

On to `CC(C)(C)OC(=O)N1CCN(c2ccc(NCc3ccoc3-c3ccc(C#N)cc3)cc2)CC1`, for which the Potency entry is “inactive”.

For the molecule `Cc1c(P(=S)(c2ccccc2)c2ccccc2)c2ccccc2n1C/C=C/c1ccccc1`, the Potency result was “inactive”.

As for `CC(=O)NC(c1cc(F)c2cccnc2c1O)C(C)C` (configuration not stated), the Potency entry was “inactive”.

For `COc1ccc(-c2nnc3n2N=C(c2ccccc2OC)CS3)cc1`, the Potency entry is “inactive”.
